Measurements as given in PubChem BioAssay (NCATS).
Records with an inconclusive call do not appear. Calls of active or inactive are those of the source. The call rests on the fitted dose curve; in most records, active means well fitted curve in the direction sought with a large enough effect; inconclusive means small, poorly fitted or top-dose-only effect, or another doubt; inactive means no such curve, though single readings can be large; an effect the other way counts as inactive or inconclusive.

Tests used:
HeLa = test: Primary qHTS to identify gynecologic anti-cancer compounds using libraries of approved drugs and bioactive compounds (AID 1345084); details: Gynecologic cancer cell panel viability, ATPlite luminescence, 48 h; series mostly up to 57.5 µM; further: nearly all actives have a fitted effect of over 55% in size
How it was run: (§1)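 Cells, 1,000 per well, were allowed to settle for 16 h at 37 C before compound addition. Five concentrations were tested for 48 h, and viability was read by ATPlite luminescence after 15 min at room temperature.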

Hek293T = test: as above; details: Gynecologic cancer cell panel viability, ATPlite luminescence, 48 h, control line for the selectivity index; series mostly up to 57.5 µM
How it was run: as §1

JEG-3 = test: as above; details: Gynecologic cancer cell panel viability, ATPlite luminescence, 48 h; series mostly up to 57.5 µM
How it was run: as §1

OV90 = test: as above; details: Gynecologic cancer cell panel viability, ATPlite luminescence, 48 h; series mostly up to 57.5 µM
How it was run: as §1

PA-1 = test: as above; details: Gynecologic cancer cell panel viability, ATPlite luminescence, 48 h; series mostly up to 57.5 µM
How it was run: as §1

SKOV3 = test: as above; details: Gynecologic cancer cell panel viability, ATPlite luminescence, 48 h; series mostly up to 57.5 µM
How it was run: as §1

Tov-21-G = test: as above; details: Gynecologic cancer cell panel viability, ATPlite luminescence, 48 h; series mostly up to 57.5 µM
How it was run: as §1

Tov112D = test: as above; details: Gynecologic cancer cell panel viability, ATPlite luminescence, 48 h; series mostly up to 57.5 µM
How it was run: as §1

[1] = Drug repurposing screens with cells derived from glioblastoma tumor samples (AID 1345199); details: GBM patient neurospheres viability, ATP luminescence, 48 h; further: nearly all actives have a fitted effect of over 40% in size
How it was run: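 Primary testing used CD133+ neurospheres from four GBM patients, seven concentrations, 48 h exposure and ATP-based viability; confirmation added three slower-growing patient lines.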

Es-2 = test: Primary qHTS to identify gynecologic anti-cancer compounds using libraries of approved drugs and bioactive compounds (AID 1345084); details: Gynecologic cancer cell panel viability, ATPlite luminescence, 48 h; series mostly up to 57.5 µM; further: nearly all actives have a fitted effect of over 55% in size
How it was run: as §1

[2] = at 45.9 µM (top of the series), tumour line B
[3] = at 45.9 µM (top of the series), tumour line D
[4] = at 46.1 µM (top of the series), tumour line C
[5] = at 46 µM (top of the series), tumour line A
On the % scale 0 is the no-effect control and ±100 the full control effect; potency means the concentration at half of the fitted maximal effect.

Cc1cc(-c2ccccc2)nnc1NCCN1CCOCC1
active: Potency ([1]; tumour line A) 12.6 µM
inactive: Potency (HeLa) | Potency (Hek293T) | Potency (JEG-3) | Potency (OV90) | Potency (PA-1) | Potency (SKOV3) | Potency (Tov-21-G) | Potency (Tov112D) | activity, negative = cell killing [1, 2] -18.6% | activity, negative = cell killing [1, 3] -4.44% | activity, negative = cell killing [1, 4] -11.7%

O=C1C(O)=C(O)C(=O)C(O)=C1O
inactive: Potency (Es-2) | Potency (Hek293T) | Potency (JEG-3) | Potency (OV90) | Potency (SKOV3) | Potency (Tov-21-G) | activity, negative = cell killing [1, 2] -1.83% | activity, negative = cell killing [1, 3] -8.56% | activity, negative = cell killing [1, 5] -7.89% | activity, negative = cell killing [1, 4] 12.8%

O=C(Nc1ncc([N+](=O)[O-])s1)c1cccs1
inactive: Potency (JEG-3) | Potency (SKOV3)
active: Potency (OV90) 20 µM

O[C@@H](c1cc(C(F)(F)F)nc2c(C(F)(F)F)cccc12)[C@H]1CCCCN1
active: Potency (SKOV3) 25.1 µM

O=C(NCCc1c[nH]c2ccccc12)c1cccnc1
inactive: Potency (HeLa) | Potency (Hek293T) | Potency (JEG-3) | Potency (PA-1) | Potency (SKOV3) | Potency (Tov-21-G) | Potency (Tov112D) | activity, negative = cell killing [1, 2] -17.4%

CCCCCCCCCCCCCC[N+](C)(C)Cc1ccccc1
active: Potency (HeLa) 25.1 µM | Potency (SKOV3) 22.4 µM | Potency (Tov-21-G) 20 µM | Potency (Tov112D) 14.1 µM

CCC(CC)(CC(=O)Nc1cccc(/C=C/c2nc(C3CCC3)cs2)c1)C(=O)O
inactive: Potency (SKOV3) | Potency (Tov112D)

CCc1oc2ccccc2c1C(=O)c1cc(Br)c(O)c(Br)c1
active: Potency ([1]; tumour line D) 35.5 µM
inactive: Potency (Es-2) | Potency (Hek293T) | Potency (JEG-3) | Potency (OV90) | Potency (PA-1) | Potency (Tov-21-G) | Potency (Tov112D) | activity, negative = cell killing [1, 5] -39.6% | activity, negative = cell killing [1, 4] -6.19%

CCN(CC)CCNc1ccc(CO)c2sc3ccccc3c(=O)c12
active: Potency (Hek293T) 35.5 µM | Potency (OV90) 35.5 µM | Potency (PA-1) 28.2 µM
inactive: Potency (HeLa)

CCCCNc1ccc(C(=O)OCCOCCOCCOCCOCCOCCOCCOCCOCCOC)cc1
inactive: Potency (HeLa) | Potency (JEG-3) | Potency (Tov-21-G) | Potency (Tov112D) | activity, negative = cell killing ([1]; at 20 µM (top of the series), tumour line C) 19.8% | activity, negative = cell killing ([1]; at 21.2 µM (top of the series), tumour line B) -6.92% | activity, negative = cell killing ([1]; at 21.2 µM (top of the series), tumour line D) -6.38% | activity, negative = cell killing ([1]; at 21.3 µM (top of the series), tumour line A) -27%

CCCCCCCCNC(C)C(O)c1ccc(SC(C)C)cc1 (centres undefined)
inactive: Potency (HeLa) | Potency (Tov112D)

O=C(NC1CCN(CCc2c[nH]c3ccccc23)CC1)c1ccccc1
inactive: Potency (Es-2) | Potency (Hek293T) | Potency (JEG-3) | Potency (OV90) | Potency (PA-1) | Potency (SKOV3) | Potency (Tov-21-G) | Potency (Tov112D) | activity, negative = cell killing [1, 3] -28%
active: Potency ([1]; tumour line A) 11.2 µM | Potency ([1]; tumour line C) 20.6 µM

CN1CCN(CCC(=O)N2c3ccccc3Sc3ccc(C(F)(F)F)cc32)CC1
inactive: Potency (HeLa)
active: Potency (OV90) 15.8 µM

CC(=O)OC[C@H]1O[C@@H](n2ncc(=O)[nH]c2=O)[C@H](OC(C)=O)[C@@H]1OC(C)=O
inactive: Potency (HeLa) | Potency (Hek293T) | Potency (JEG-3) | Potency (OV90) | Potency (SKOV3) | Potency (Tov112D) | activity, negative = cell killing [1, 3] -20.8% | activity, negative = cell killing [1, 5] -30.4%

CN1CCC[C@@H]1CCO[C@](C)(c1ccccc1)c1ccc(Cl)cc1
active: Potency (JEG-3) 20 µM | Potency (OV90) 11.2 µM | Potency (SKOV3) 22.4 µM
inactive: Potency (HeLa)

N#C/C(=C1\SCC(c2ccccc2Cl)S1)n1ccnc1 (centres undefined)
active: Potency ([1]; tumour line A) 10 µM
inactive: Potency (Es-2) | Potency (Hek293T) | Potency (JEG-3) | Potency (OV90) | Potency (PA-1) | Potency (Tov-21-G) | Potency (Tov112D) | activity, negative = cell killing [1, 2] -11.6% | activity, negative = cell killing [1, 3] -27.3% | activity, negative = cell killing [1, 4] 0.133%

CNCCCCOc1ccccc1Cc1ccccc1
inactive: Potency (HeLa) | Potency (JEG-3) | Potency (PA-1) | Potency (Tov-21-G) | Potency (Tov112D)

CCN(CC)CCOc1ccc2c(c1)C(=O)c1cc(OCCN(CC)CC)ccc1-2
inactive: Potency (HeLa)
active: Potency (OV90) 12.6 µM | Potency (Tov-21-G) 22.4 µM

NC(N)=NN=C(/C=C/c1ccc([N+](=O)[O-])o1)/C=C/c1ccc([N+](=O)[O-])o1
active: Potency (Es-2) 31.6 µM | Potency (HeLa) 22.4 µM | Potency (OV90) 15.8 µM | Potency (PA-1) 7.08 µM | Potency (Tov-21-G) 12.6 µM | Potency (Tov112D) 17.8 µM

CCCCCCCCCCCCOCCOCCOCCOCCOCCOCCOCCOCCOCCO
active: Potency (OV90) 28.2 µM
inactive: Potency (JEG-3) | Potency (Tov-21-G) | Potency (Tov112D)

CC(C)Cn1cnc2c1c(=O)n(C)c(=O)n2C
inactive: Potency (Es-2) | Potency (Hek293T) | Potency (JEG-3) | Potency (OV90) | Potency (PA-1) | Potency (SKOV3) | Potency (Tov-21-G) | Potency (Tov112D) | activity, negative = cell killing [1, 2] -4.91% | activity, negative = cell killing [1, 3] -3.1% | activity, negative = cell killing [1, 4] -1.11%
